Article PMC4552634, “A New Set of Chemical Starting Points with Plasmodium falciparum Transmission-Blocking Potential for Antimalarial Drug Discovery” (PLoS ONE, 2015)
Like-named read-outs stand apart in the source and are kept apart here. Out of some 13,000 compounds screened, about 3,200 (25%) showed an effect of 50% or more. The list shows a part of the results.

System: P. falciparum stage V gametocytes
Parameters: BacTiter-Glo ATP luminescence viability of purified stage V gametocytes in 384-well plates, per cent inhibition versus DMSO
Settings: 48 h, 5 µM, inhibitor

| SMILES | % Inhibition | % Inhibition (% Inhibition) |
| --- | --- | --- |
| C=C[C@H]1CN2CC[C@H]1C[C@H]2[C@H](O)c1ccnc2ccc(OC)cc12 [TCMDC-123939] |  | 23.69% |
| COc1ccc(-c2cccc(NC(=O)c3cccc(Cl)c3)c2)cc1CN(C)CCN(C)C [TCMDC-132616] | 105.4% |  |
| CC(C)CNCc1ccc(-c2cccc(-c3nc4ccccc4[nH]3)c2)cc1 [TCMDC-132547] | 59.79% |  |
| COc1ccc(-c2cccc(NC(=O)c3cccs3)c2)cc1CN1CCCN(C)CC1 [TCMDC-132600] | 87.2% |  |
| NC(=O)c1sc(-n2cnc3ccc(OCC4CCNCC4)cc32)cc1OCc1ccccc1C(F)(F)F [TCMDC-135173] | 107% |  |
| O=C1Nc2cccc3c2C1(CCCCN1CCC(c2cc4ccncc4[nH]2)CC1)CCC3 (stereo not drawn) [TCMDC-141221] |  | 84.1% |
| O=C(Nc1cc(F)cc(-c2cccnc2)c1)c1ccc2c(=O)n(Cc3ccccc3)cnc2c1 [TCMDC-132372] | 12.04% |  |
| CC(C)[C@H](NC(=O)c1ccc(O)c(-c2ccc(Cl)c(Cl)c2)c1)C(=O)NCCN(C)C [TCMDC-140863] | 10.43% |  |
| COc1ccc(-c2ccc(NC(=O)c3cccs3)cc2)cc1CN1CCCN(C)CC1 [TCMDC-132509] | -9.366% |  |
| Cc1[nH]c(C)c(-c2ccc(Oc3ccc(F)cc3)cc2)c(=O)c1Br [TCMDC-137402] | 76.64% |  |
| O=C(Cc1cccc(O)c1)NCC(Cc1ccc(O)cc1)c1ccccc1 (stereo not drawn) [TCMDC-138482] | 7.528% |  |
| COc1cc2nc(-c3ccccc3)nc(N3CCN(CC(=O)N4CCCC4)CC3)c2cc1OC [TCMDC-125097] | -15.61% |  |
| Fc1cc(Cl)ccc1Nc1ccnc2cc(-c3ccc(CN4CCOCC4)o3)ccc12 [TCMDC-138393] | 99.43% |  |
| CC(=O)c1cccc2c(NC(=O)Nc3ccc4nccc(N5CCN(C)CC5)c4c3)cccc12 [TCMDC-139345] | -42.22% |  |
| Cc1ccc(CNC(=O)[C@H](Cc2ccccc2)Nc2cc(C)nc(NCc3ccccc3C)n2)cc1 [TCMDC-134905] | 48.7% |  |
| CN(C)c1ccc(CN2CCC(NC(=O)c3ccc(-c4cccc(C(F)(F)F)c4)s3)CC2)cc1 [TCMDC-134325] | -44.98% |  |
| Cc1[nH]c(C)c(-c2ccc(-c3ccccc3F)nc2)c(=O)c1Cl [TCMDC-135927] | 68.96% |  |
| CCCc1cc(C(C)=O)ccc1OCCCON1C(N)=NC(N)=NC1(C)C [TCMDC-131336] | -2.455% |  |
| Cc1cc(-c2ccc(NC(=O)Nc3ccc4nccc(N5CCN(C)CC5)c4c3)cc2C)cc(C)n1 [TCMDC-139355] | 10.84% |  |
| O=C(Nc1ccc2c(c1)CCN2C1CCN(Cc2cc(F)cc(F)c2F)C1)c1ccco1 (stereo not drawn) [TCMDC-135071] | -23.05% |  |
| Cc1cccc2[nH]c(-c3ccc(-c4ccc(CN5CCCCC5)cc4)cc3)nc12 [TCMDC-133901] | -1.455% |  |

| SMILES | % Inhibition | % Inhibition (% Inhibition) |
| --- | --- | --- |
| CCOC(=O)c1[nH]c(-c2ccccc2)nc1NC(=S)NC1CCCCC1 [TCMDC-131430] | 5.591% |  |
| CC(Cc1ccc(SCCSc2ccccc2)cc1)NCC(O)c1cccc(Cl)c1 (stereo not drawn) [TCMDC-131515] | 37.98% |  |
| O=C(Nc1cccc(CN2CCN(Cc3ccc(O)cc3)CC2)c1)c1ccc(-c2ccccc2)cc1 [TCMDC-141886] | 12.46% |  |
| O=C(Cn1c(CCc2cccc(F)c2F)cc(=O)c2ccccc21)N(Cc1ccc(-c2ccc(C(F)(F)F)cc2)cc1)C1CCN(CCN2CCOCC2)CC1 [TCMDC-136026] | 47.65% |  |
| COc1ccc(N2C(=O)C3C(C2=O)C2(C)c4ccccc4C3(C)c3ccccc32)c([N+](=O)[O-])c1 (stereo not drawn) [TCMDC-125621] | 9.788% |  |
| Cc1cc(C2CCN(CCCCNC(=O)c3ccc(-c4ccc(C#N)cc4)cc3)CC2)c(C)cc1OCCO [TCMDC-138827] | -59.1% |  |
| O=C(NCCCCN1CCC(c2ccc3c(c2OCc2ccncc2)CCCC3)CC1)c1ccc(-c2ccc(C(F)(F)F)cc2)cc1 [TCMDC-138733] | 60.19% |  |
| Cc1cccc(C(O)CNc2ccnc(Nc3cccc(-c4csc(C)n4)c3)n2)c1 (stereo not drawn) [TCMDC-136568] | -28.27% |  |
| CC(C)C[C@H](NC(=O)[C@H](Cc1ccccc1)NC(=O)CCN1C(=O)COc2ccc(C(=O)O)cc21)C(=O)NC(CC1CCCCC1)C(O)CC(=O)NCCCn1ccnc1 (stereo partly drawn) [TCMDC-131640] | 6.577% |  |
| COc1ccc2cc(CNCCCCCCNCc3ccc4cc(OC)ccc4c3)ccc2c1 [TCMDC-137797] | 110.4% |  |
| CCn1ccc2c(N3CCCCS3(=O)=O)cc(C(=O)N[C@@H](Cc3ccccc3)[C@H](O)CNC(C)(C)CCCC(C)C)cc21 [TCMDC-135311] | 61.66% |  |
| CN(C)c1ccc(-c2ccc(C(=O)NC3CCN(Cc4cccc(C(F)(F)F)c4)CC3)s2)cc1 [TCMDC-134365] | -28.78% |  |
| COc1ccc(CCN(C)CCOc2ccc(NC(=O)c3cc(SC)cc4c(=O)c5ccccc5[nH]c34)cc2)cc1OC [TCMDC-131957] | 24.55% |  |
| COC(=O)CCCOc1cc(Cc2cnc(N)nc2N)cc(OC)c1OC [TCMDC-137557] | 8.428% |  |
| O=C(Nc1ccc(C(=O)OCC(c2ccccc2)c2ccccc2)cc1)N[C@@H](Cc1ccc(O)cc1)C(=O)NC1CCN(Cc2ccc(O)cc2)C1 (stereo partly drawn) [TCMDC-135362] | 9.298% |  |
| O=C(Cc1ccc(Nc2nccc(Nc3cccc4[nH]ncc34)n2)cc1)Nc1ccc(C(F)(F)F)cc1 [TCMDC-136243] | 0.831% |  |
| O=C(Nc1ccc(Cl)c(Cl)c1)N(Cc1ccccc1Br)C1CCNCC1 [TCMDC-141401] | 32.46% |  |
| CC(C(=O)N1CCCC1)N1CCN(S(=O)(=O)c2ccc(C(C)(C)C)cc2)CC1 (stereo not drawn) [TCMDC-125011] | 54.13% |  |
| Oc1ccc(CN2CCN(CCOC(c3ccc(F)cc3)c3ccc(F)cc3)CC2)cc1Cl [TCMDC-135691] | 8.088% |  |
| O=C1Nc2cccc3c2C1(CCCCN1CCC(c2cc4ccncc4[nH]2)CC1)CCC3 (stereo not drawn) [TCMDC-141151] |  | 27.49% |
| CC1CC(NCCCNc2cc(=O)c3ccccc3[nH]2)c2c1cc(Cl)c(Cl)c2Cl (stereo not drawn) [TCMDC-139480] | -50.98% |  |
